We go through 21 compounds from PubChem BioAssay (Tox21).

Test [1] can be described thus: A CellTox Green Cytotoxicity Assay to monitor cytotoxicity in HEK293 cells - 40 hour (AID 1224871). Note: nearly all actives have a fitted effect of over 45% in size. Note: potency is the fitted concentration of half-maximal effect. Summed up: (§1)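 Fluorescence from a DNA-binding dye excluded by viable cells was measured repeatedly in the same HEK293 wells (600 cells/well) during continuous compound exposure at 37 C. Each assay gives one read point: 0, 8, 16, 24, 32 or 40 h.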
A short description of test [2]: qHTS RealTime-Glo MT Cell Viability Assay in HEK293 cells - 16 hour (AID 1224872). Note: nearly all actives have a fitted effect of over 50% in size. Note: potency is the fitted concentration of half-maximal effect. In a few lines: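 Tox21 10K qHTS, HEK293, 600 cells/well, RealTime-Glo reagent co-dispensed with cells; 5 h preincubation, compound by pintool, 37 C, luminescence at 0–40 h.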
Test [3] can be described thus: qHTS RealTime-Glo MT Cell Viability Assay in HepG2 cells - 8 hour (AID 1224873). Note: nearly all actives have a fitted effect of over 55% in size. Note: potency is the fitted concentration of half-maximal effect. Summed up: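 HepG2 cells mixed with RealTime-Glo MT reagents (NanoLuc plus cell-permeant prosubstrate) were seeded at 600 cells/well, incubated 5 h at 37 C/5% CO2, then pinned with compounds in DMSO; nonlytic luminescence tracked viability during 40 h treatment.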
The nature of test [4]: A CellTox Green Cytotoxicity Assay to monitor cytotoxicity in HEK293 cells - 24 hour (AID 1224875). Note: series mostly up to about 77 µM; nearly all actives have a fitted effect of over 45% in size. Summed up: as §1
A short description of test [5]: A CellTox Green Cytotoxicity Assay to monitor cytotoxicity in HepG2 cells - 16 hour (AID 1224876). Note: nearly all actives have a fitted effect of over 45% in size. Note: potency is the fitted concentration of half-maximal effect. In a few lines: (§2)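 Real-time cytotoxicity: fluorescence of a cell-impermeant cyanine dye binding DNA of dead HepG2 cells, measured repeatedly (0–40 h) during compound exposure at 37 C. Cells seeded 600/well with reagent, dosed after 5 h.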
Test [6] in a line: qHTS RealTime-Glo MT Cell Viability Assay in HepG2 cells - 32 hour (AID 1224877). Note: nearly all actives have a fitted effect of over 55% in size. Note: potency is the fitted concentration of half-maximal effect. Summed up:
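Cells + NanoLuc/prosubstrate dispensed (600 cells/well) → 5 h at 37 C/5% CO2 → compounds in DMSO transferred → 40 h incubation at 37 C, luminescence read at 0, 8, 16, 24, 32, 40 h.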

Test [7] can be described thus: A CellTox Green Cytotoxicity Assay to monitor cytotoxicity in HepG2 cells - 24 hour (AID 1224878). Note: nearly all actives have a fitted effect of over 45% in size. Note: potency is the fitted concentration of half-maximal effect. In a few lines: as §2
Test [8] in a line: A CellTox Green Cytotoxicity Assay to monitor cytotoxicity in HepG2 cells - 40 hour (AID 1224879). Note: nearly all actives have a fitted effect of over 40% in size. Note: potency is the fitted concentration of half-maximal effect. Summed up: as §2
A short description of test [9]: qHTS RealTime-Glo MT Cell Viability Assay in HEK293 cells - 40 hour (AID 1224874). Note: nearly all actives have a fitted effect of over 50% in size. Note: potency is the fitted concentration of half-maximal effect. The following applies: RealTime-Glo luminescence; max response: active compounds read low. In a few lines:
(§3)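 Luminescence, which tracks viable cell number through reduction of the prosubstrate to a NanoLuc substrate, was read over continuous 37 C culture. Cells (600/well) were premixed with reagent and rested 5 h before 23 nL of compound in DMSO was pinned.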

Test [10] is described as follows: qHTS RealTime-Glo MT Cell Viability Assay in HEK293 cells - 0 hour (AID 1224880). Note: nearly all actives have a fitted effect of over 45% in size. Note: potency is the fitted concentration of half-maximal effect. In a few lines: as §3

Each structure is given as a SMILES string. Where “and” joins values, the source holds several entries; their conditions need not be identical. Equal entries are not always repeated. Records with an inconclusive call do not appear. A number with no mark means an inactive call. Calls of active or inactive are those of the source. Calls come from the whole dose curve; as a rule, active = well fitted curve in the direction sought with a large enough effect in the repeat runs; inconclusive = weak or mixed curves; inactive = no such curve, though single readings can be large; an effect the other way counts as inactive or inconclusive.
% is set by controls: 0 for no effect and ±100 for the full control effect.

For the compound `NC(=O)Nc1ccc(Cl)c(Cl)c1`, the Potency result in [1], in [2], in test [3], in test [4], in test [5] and in test [6] was “inactive” each time. In addition, the Potency entry in test [7] and in [8] was “inactive” each time.
Take `CC(C)CCCC(=O)O`: the Potency result in test [1], in test [2], in [3], in [4], in test [5] and in test [6] was “inactive” each time. Besides, the Potency result in test [10] is “inactive”. Moreover, in test [9], the max response is -12.3%.
On to `CCc1cccc(N(C)C(N)=Nc2cccc3ccccc23)c1`, for which the Potency result in test [1], in [2], in test [3], in test [4], in test [5] and in [6] was “inactive” in each case. For the same compound, the Potency entry in test [10] is “inactive”.
Turning to `CC#N`, the Potency entry in test [1], in test [2], in test [3], in [4], in test [5] and in [6] was “inactive” throughout. For the same compound, in test [8], the Potency entry is “inactive”. Besides, the max response in test [9] is 1.57%.
As for `CCOC(=O)[C@@H](C)Oc1ccc(Oc2nc3ccc(Cl)cc3o2)cc1`, the Potency result in test [1], in test [4], in test [5], in [7] and in [10] was “inactive” in each case. In addition, the Potency in test [2] was 21.9 µM (active); in [3], 7.76 µM (active); in test [9], 21.9 µM (active).
Consider `O=C(O)c1c(O)c(-c2ccccc2)nc2ccccc12`, for which the Potency result in test [1], in [2], in test [3], in test [4], in test [5] and in test [6] was “inactive” each time. In addition, the Potency result in [7] and in [10] was “inactive” in each case. Besides, the max response in [9] was 0.412%.
On to `CC[C@H](NC(=O)c1cc(F)ccc1NS(=O)(=O)c1cccc2cccnc12)c1ccccc1`, for which the Potency result in test [1], in [2], in test [4], in [5] and in test [7] was “inactive” each time. In addition, the results for the Potency in test [3], in test [6] and in test [10] were 41.3 µM (active), 52 µM (active) and 23.2 µM (active), respectively. Further, in [9], the max response is -13%.
As for `Cc1cc(O)c(C(C)C)cc1Cl`, the Potency in test [1] was 38.9 µM (active); in test [5] it was 24.5 µM (active); in test [7] it was 27.5 µM (active); in [8], 34.7 µM (active). The Potency entry in test [2], in test [3], in test [6] and in test [10] was “inactive” in each case. In addition, the max response in test [9] is -23.1% and 3.73%.
Consider `O=C(O)c1ccccc1NCCc1ccccc1`, for which the Potency result in test [1], in test [2], in [3], in test [4], in test [5] and in test [6] was “inactive” each time. The Potency entry in test [10] was “inactive”. For the same compound, the max response in test [9] is -0.281%.
With `CC1(C)O[C@@H]2C[C@H]3[C@@H]4CCC5=CC(=O)C=C[C@]5(C)[C@H]4[C@@H](O)C[C@]3(C)[C@]2(C(=O)CO)O1`, the Potency result in [1], in [2], in [3], in test [4], in test [6] and in test [10] was “inactive” in each case. The max response in test [9] was -1.67%.
As for `Nc1ccc(S(=O)(=O)O)c(N)c1`, the Potency entry in test [1], in [2], in [3], in test [5], in test [6] and in [7] was “inactive” in each case. Also, the Potency entry in [8] and in test [10] was “inactive” in each case. Moreover, the max response in test [9] is -8.29%.
In the case of `CNC(=S)NC`, the Potency entry in test [1], in [2], in test [3], in test [4], in [5] and in [6] was “inactive” each time. In addition, the Potency entry in test [7] and in test [10] was “inactive” in each case. For the same compound, in test [8], the Potency was 54.9 µM (active).
In the case of `CC1=C(/C=C/C(C)=C\C=C\C(C)=C\C(=O)O)C(C)(C)CCC1`, the Potency in [1] was 49 µM (active). The Potency entry in test [2], in test [3], in test [5], in [7] and in [10] was “inactive” throughout. Also, the max response in test [9] was -21.3%.
Consider `Cc1ccc(S(=O)(=O)NC2CCCCC2)cc1`, for which the Potency entry in test [1], in test [2], in test [3], in test [4], in test [5] and in [6] was “inactive” each time. For the same compound, the Potency entry in test [10] is “inactive”.
For `OC(CCCN1CCCCC1)(c1ccccc1)c1ccccc1`, the Potency result in test [1], in [2], in test [3], in [4], in test [5] and in test [6] was “inactive” throughout. Besides, the Potency entry in [10] was “inactive”. For the same compound, the max response in test [9] was 0.842%.
For the compound `CC(C)CCCCCCOC(=O)CCCCC(=O)OCCCCCCC(C)C`, the Potency result in test [1], in test [2], in test [3], in [4], in test [5] and in [6] was “inactive” throughout. In addition, the Potency entry in [8] and in [10] was “inactive” throughout. Besides, the max response in [9] was 0.314%.
Turning to `CCCOc1ccc(S(=O)(=O)N2CCN(CC)CC2)cc1-c1nc2c(CC)n(Cc3ccccn3)nc2c(=O)[nH]1`, the Potency result in test [1], in test [2], in [3], in test [4], in [5] and in [6] was “inactive” in each case. For the same compound, the Potency entry in test [7], in test [8] and in test [10] was “inactive” throughout.
Turning to `CCCCCCCC/C=C\CCCCCCCC(=O)OC`, the Potency entry in test [1], in test [2], in test [3], in test [4], in [5] and in test [6] was “inactive” throughout. For the same compound, the Potency result in test [8] was “inactive”. The max response in [9] was 5.42%.
Consider `COC(=O)[C@@H]1CC2=CC(=O)CC[C@]2(C)[C@@]23O[C@@H]2C[C@@]2(C)[C@@H](CC[C@@]24CCC(=O)O4)[C@H]13`, for which the Potency result in test [1], in test [2], in [3], in [4], in test [5] and in test [6] was “inactive” throughout. Further, the Potency result in test [8] and in test [10] was “inactive” each time. The max response in test [9] was 1.85%.
On to `O=C(O)C(Cc1cc(I)c(O)c(I)c1)c1ccccc1` (centres undefined), for which the Potency result in test [1], in test [2], in test [3], in test [4], in test [5] and in [6] was “inactive” in each case. In addition, the Potency entry in test [8] and in test [10] was “inactive” throughout. In addition, the max response in test [9] was 0.775%.
Take `CCOC(=O)OCC`: the Potency result in test [1], in test [2], in test [4], in test [5], in test [6] and in [7] was “inactive” in each case. The Potency entry in test [8] and in test [10] was “inactive” each time. Also, the max response in test [9] is 7.38%.
